This is a sample that favours compounds with a hit; in the whole collection about 0.95% have one here.
BJeLR viability – BJeLR cell viability loss; BJeLR (HRASV12) viability, CellTiter-Glo ATP luminescence, 48 h; inhibition, % (test concentration not listed); 0.17% of 300,000 active; AID 1554; in the data active = inhibition above about 50%
Sa RN4220 lethal – kills Staphylococcus aureus RN4220 | S. aureus RN4220 growth, OD600, 16 h | inhibition, % (test concentration not listed) | 0.33% of 330,000 active | AID 1259311; in the data active = inhibition above about 85%;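 note: plate controls were untreated cells for no effect and reference antibiotic for full effect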
PrPC surface inh – inhibitors of human cell surface prion protein PrPC; inhibition, % at 13.8 µM; 0.43% of 370,000 active; TR-FRET read-out; AID 720596; P04156; in the data active = inhibition above about 24%; note: 0% = median of the test wells and 100% = reference compound wells
ugtP null kill – compounds lethal to S. aureus RN4220 ugtP deletion mutant | AID 1259309 | growth inhibition, % (no concentration beside the values) | OD600 growth, 16 h | 0.54% of 330,000 active; in the data active = growth inhibition above about 68%;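 note: plate controls were untreated wells for no effect and antibiotic for full effect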
* hit, by the source's call; / = not tested or not shown; ! = a repeat was not active.

SMILES	BJeLR viability	Sa RN4220 lethal	PrPC surface inh	ugtP null kill
CCOC(=O)C1CCCC1=NNC(=O)CN(c1cc(OC)ccc1OC)S(=O)(=O)c1ccccc1 (configuration not stated)	/	-2	/	2
O=C(O)c1cc(O)c2c(c1)[C@@H]([C@H]1c3cc(C(=O)O)cc(O)c3C(=O)c3c(O[C@@H]4O[C@H](CO)[C@@H](O)[C@H](O)[C@H]4O)cccc31)c1cccc(OC3O[C@H](CO)[C@@H](O)[C@H](O)[C@H]3O)c1C2=O (some centres not stated)	-11	/	62*	/
CCN1C(=C(C#N)C#N)C=Cc2cc(C)ccc21	6	8	-13	8
O=C1c2ccccc2-c2cccc(NS(=O)(=O)c3ccc(C(F)(F)F)cc3)c21	2	97*	-1	97*
CC1CCc2c(sc3nc(C(C)(C)C)nc(N4CCN(C(=O)CCl)CC4)c23)C1 (configuration not stated)	85*	/	-9	/
Cc1ccc(C)c(NC(=O)c2ccccc2O)c1	5	-2	2	-9
O=Cc1ccc(Sc2nnc(-c3ccccc3)o2)c([N+](=O)[O-])c1	-7	-2	/	26
O=C(Nn1c(COc2ccccc2)nc2ccccc2c1=O)C(Cl)(Cl)Cl	7	100*	1	100*
CCOc1ccc(/C=C2\SC(=S)NC2=O)cc1OC	12	79	-3	88*
COc1ccc(N2CC(C(=O)NN=Cc3ccc([N+](=O)[O-])cc3)CC2=O)cc1 (configuration not stated)	/	1	/	1
Cc1ccc2c(c1)c(C1=c3ccccc3=NC1=O)c(O)n2C	8	98*	3	97*
COc1ccc(-n2c(O)c(C=NNS(=O)(=O)c3ccc(C)c([N+](=O)[O-])c3)c3ccccc3c2=O)cc1OC	/	8	/	-7
O=C(NNC1=C(C(=O)C(F)(F)F)CCC1)c1ccccc1Cl	0	-13	3	83
Oc1ccc(N=Nc2c(O)ccc3ccccc23)cc1	2	86*	-1	98*
O=C(OCc1ccccc1F)c1cc2ccccc2cc1O	3	3	-7	87*
COc1ccc(-c2c(C)nn(-c3ccccc3)c2N)cc1	-1	4	-5	5
Cc1onc(-c2c(Cl)cccc2Cl)c1C(=O)N[C@@H]1C(=O)N2[C@@H]1SC(C)(C)[C@@H]2C(=O)O	8	2	6	3
COc1ccccc1NS(=O)(=O)c1ccc(N/N=C/c2ccccc2OCC(=O)O)c([N+](=O)[O-])c1	3	/	-13	/
CCCC1CC(C(=O)NC(C(C)Cl)C2OC(SC)C(O)C(O)C2O)N(C)C1 (configuration not stated)	-3	100*	-3	100*
O=C(COc1ccccc1)NC1C(=O)N2C(C(=O)O)=C(Cl)CSC12 (configuration not stated)	2	101*	0	101*
O=[N+]([O-])c1ncccc1OCc1ccc(-c2ccccc2)cc1	1	-1	-5	89*
c1ccc(-c2ccc(-c3nc(-c4ccccn4)no3)cc2)cc1	81*	25	3	1
Cc1ccccc1C(=O)NC1CCCCN(Cc2cccc(Cl)c2)C1=O (configuration not stated)	/	/	-8	/
CCN(CC)c1ccc(/C=N/NC(=O)c2nnn(-c3nonc3N)c2C(C)C)c(O)c1	88*	/	23	/
CCCCCCCCCCOC(=O)C[N+](C)(C)C/C=C(/C)Cl	-3	16	4	100*
SMILES	BJeLR viability	Sa RN4220 lethal	PrPC surface inh	ugtP null kill
Cc1c(Cl)sn(-c2ccc(Cl)cc2)c1=O	/	101*	8	101*
COc1ccc(-c2nc(N3CCN(C)CC3)sc2-c2ccc(OC)cc2)cc1	-4	-4	8	99*
COc1ccc(Br)cc1C=NNc1ccc(S(=O)(=O)Nc2ccccc2C(=O)O)cc1[N+](=O)[O-]	/	100*	/	99*
COc1ccc2c(Cl)c(C(=O)NN=Cc3cccnc3)sc2c1	/	4	/	-1
Cn1c(N2CCOCC2)c(C=NOC(=O)c2cccnc2Cl)c2ccccc21	/	4	/	-7
O=C1NC(=O)C(=Cc2ccc(Cl)cc2Cl)S1	/	91*	-5	93*
CCc1cccc2c(C(=O)COC(=O)c3ccc([N+](=O)[O-])s3)c[nH]c12	-9	100*	-30	101*
CCN(CC)CCOc1ccc(C(=C(Cl)c2ccccc2)c2ccccc2)cc1	/	97*!	/	71
Cc1cc2oc(=O)cc(-c3ccccc3)c2c(C)c1-c1ccc(O)cc1	/	10	2	4
Cc1cc(C)cc(OCC(=O)NN=Cc2ccccn2)c1	/	6	/	5
O=C(c1ccco1)N(CC1CCCO1)c1nc(-c2ccccc2)cs1 (configuration not stated)	1	-7	-4	86*
CN(C)C(=NS(=O)(=O)c1ccccc1)c1ccc(Cl)cc1	/	0	/	-5
O=C(NN=Cc1ccccc1)c1cc[n+]([O-])cc1	/	1	/	7
COc1cccc(NCc2cc(=O)oc3cc(C)c(O)cc23)c1	-4	97*	-5	100*
COc1ccc(S(=O)(=O)N(CC(=O)NC2CC3CCC2C3)c2ccccc2OC)cc1 (configuration not stated)	-3	5	-5	4
CC[n+]1ccc(/C=C/c2ccc(N(C)C)cc2)c2ccccc21	/	92*	-122	95*
CC1CN=C(Nc2ccccc2)N1CC1CCCCC1 (configuration not stated)	/	2	/	0
CCCC(=O)NC(c1cccs1)c1cc([N+](=O)[O-])c2cccnc2c1O (configuration not stated)	11	80	-1	91*
COc1ccc(O)c(C=NNc2nc(C)cc(-c3ccccc3)n2)c1	/	-6	/	-12
Cc1ccn(CC(=O)NN=Cc2cc([N+](=O)[O-])ccc2O)n1	/	93*	/	83*
COc1cc(C=NNC(=O)c2ccc(COc3cc(C)ccc3C(C)C)cc2)cc(OC)c1O	/	12	/	-16
CCC(=O)NC(c1cccs1)c1cc([N+](=O)[O-])c2cccnc2c1O (configuration not stated)	16	96*	-17	98*
O=C(CSc1nc2ccccc2[nH]1)N/N=C/C=C/c1ccccc1[N+](=O)[O-]	-6	/	-9	/
CCc1ccc2[nH]c3nc(SCC(=O)NNC(=O)c4ccc(C(C)(C)C)cc4)nnc3c2c1	-11	19	7	85*
CCOc1cc(C=NNC(=O)c2cccnc2)cc(Br)c1OCC(N)=O	/	-3	/	1
O=C(Nc1nnc(-c2ccco2)o1)c1ccc(Cl)s1	13	18	2	2
CC(/C=C/c1ccco1)=NNC(=O)COc1ccc(C)c(C)c1	/	10	/	0
O=C1CCN(Cc2ccc(O)cc2)CCN1C(CO)Cc1ccccc1 (configuration not stated)	/	6	/	4
CC1(C)CC(=O)c2c(nc(SCC(=O)Nc3nsc(-c4ccccc4)n3)c(C#N)c2-c2ccccc2)C1	59*	-2	-2	-1
CCCCCCCCCCCCCCCC[N+](C)(C)C	-6	100*	13	100*

Assay outcomes: PubChem, several laboratories
